# Data published in PubChem BioAssay.
# Values without a mark were called inactive. Activity calls are given as the source filed them. Cut-off read from the data, not from the text of the source, unless noted: active = inhibition above about 30%; inactive = the rest.
# System: transactivating tegument protein VP16 (Human herpesvirus 1), Gal4-VP16 luciferase reporter
# Assay: VP16 transactivation inhibitors, counter-screen for SRC3 inhibitor project, cell-based, luminescence, high throughput (AID 588794)
# Conditions: mammalian cells, VP16-driven luciferase reporter luminescence; at 3.6 µM; active compounds read high
row,Compound,inhibition
1,CC(C)Cn1c(N)c(C(=O)CSc2ccc3c(c2)OCCO3)c(=O)n(C)c1=O,56.9% (active)
2,Cc1sc2ncnc(N3CCC(C(=O)Nc4ccccc4C(C)(C)C)CC3)c2c1C,27.6%
3,COc1cc(C(=O)OCC(=O)Nc2sccc2C(N)=O)cc(OC)c1OC,10.3%
4,CCCCCCCCCCCCCCCCCCNc1ccn(C2OC(COP(=O)(O)OCC3OC(n4cc(F)c(=O)[nH]c4=O)CC3O)C(O)C2O)c(=O)n1 (stereo not given),38.7% (active)
5,C=CCOc1ccccc1CNc1ccc2c(c1)OCCO2,12.4%
6,O=C(N/N=C(\c1ccccc1)c1ccccn1)c1ccccc1Cl,22.1%
7,O=C(Nc1nc(-c2ccccc2)cs1)C1CCCN(S(=O)(=O)c2ccccc2)C1 (stereo not given),16.4%
8,CN=C1S/C(=C\c2cc(C)n(-c3ccccc3F)c2C)C(=O)N1C,-38.2%
9,CC(=O)NC(c1cc(Cl)c2cccnc2c1O)C(C)C (stereo not given),23.5%
10,CN(C)/C=C/C(=O)c1ccc2noc(-c3ccccc3)c2c1,28.1%
11,COc1ccc(-c2coc3c(C(=O)Nc4cc(OC)c(OC)c(OC)c4)cccc23)c(C)c1,29.8% (active)
12,Nc1nc(/C=C/c2cccnc2)nc(-c2ccccc2O)n1,0.59%
13,COc1cccc(/C=N/NC(=O)c2cc3c(OC)cccc3[nH]2)c1O,29%
14,CCCc1c(C)nc2ccccc2c1SCCC#N,29%
15,CCN(CC)c1ccc2cc(NC(=O)CCC(=O)O)c(=O)oc2c1,42.9% (active)
16,COc1cc(Cl)cc(/C=N\NC(=O)c2ccc3c(c2)OCO3)c1O,33.3% (active)
17,O=[N+]([O-])c1ccc(O)c(/C=N/Nc2ccc(Cl)nn2)c1,83.6% (active)
18,CN(C)CCCN1C(=O)c2cccc3c([N+](=O)[O-])ccc(c23)C1=O,5.35%
19,CC(=O)NC(c1ccccc1)c1cc(Cl)c2cccnc2c1O (stereo not given),30.1% (active)
20,COc1ccc(NS(=O)(=O)c2ccc(NC(=O)c3ccc(N(C)S(C)(=O)=O)cc3)cc2)c(OC)c1,37% (active)

row,Compound,inhibition
1,CN1CC(=O)N2C(c3ccc(Cl)cc3)c3[nH]c4ccccc4c3C[C@H]2C1=O (stereo not given in full),29.5% (active)
2,c1ccc(-c2noc(-c3ccc4c(c3)OCO4)n2)nc1,7.86%
3,O=C(N/N=C/c1cc([N+](=O)[O-])ccc1O)c1cccc(N2CCCC2=O)c1,14.3%
4,CC(C)(C)S(=O)N1Cc2cc(C(=O)NCC(F)(F)F)nc(-c3cccc(-c4cccc(F)c4)c3)c2[C@@H]1CCO (stereo not given in full),2.05%
5,COc1ccc(CN(C)C(=O)c2ccc(OCC(=O)Nc3cccc(C(F)(F)F)c3)c(OC)c2)cc1,24.7%
6,O=S(=O)(/C(=C\c1ccc(C(F)(F)F)cc1)c1nc2ccccc2[nH]1)c1ccccc1,25.6%
7,CC(=O)N1CCN(c2ncnc3ccccc23)CC1,26.3%
8,CCN1/C(=C/c2ccc3cc(C)cc(C)c3[n+]2CC)Sc2cc(C)ccc21,66.3% (active)
9,OCCNc1ncnc2ccc(Br)cc12,30.6% (active)
10,CCCCN(CCCC)c1ncnc2nc[nH]c12,30.1% (active)
11,Oc1ccc(Nc2nc(N3CCCC3)c3ccccc3n2)cc1,42.7% (active)
12,Cn1c(/C(C#N)=C/c2ccc(-c3ccc(S(N)(=O)=O)cc3)o2)nc2ccccc21,27.3%
13,Cc1cc(CNC(=O)c2cccc([N+](=O)[O-])c2C)c2ccccc2n1,41.2% (active)
14,CC(C)(C)OC(=O)NCCCC[C@H](NC(=O)c1nc[nH]c1C(=O)N[C@@H](CCCCNC(=O)OC(C)(C)C)C(=O)OC(C)(C)C)C(=O)OC(C)(C)C,-9.56%
15,Cc1nnsc1C(=O)N/N=C/c1ccc2ccccc2c1O,71.3% (active)
16,CCN(CC)c1ccc(/C=N/NC(=O)CCC(=O)NCc2ccccc2)c(O)c1,21.6%
17,Cc1[nH]ccc2cc3nc4ccccc4c3cc12,36.2% (active)
18,CCOC(=O)c1ccccc1OC(=O)NNc1ccccc1,46.1% (active)
19,Oc1ccc(-c2n[nH]c(=S)n2-c2ccc3c(c2)OCCO3)c(O)c1,34% (active)
20,Cn1nnnc1N=N/C(=N/Nc1ccccc1)c1ccccc1,42.9% (active)

# Target: Nuclear receptor coactivator 1 (Homo sapiens) (UniProt Q15788)
# Assay: SRC1 coactivator transcriptional activity inhibitors, confirmation, cell-based, luminescence, quadruplicate (AID 588820;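 active = mean inhibition above 46.68%, the untreated control wells mean plus 3 SD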;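 note: 0% = DMSO wells and 100% = gossypol 36 µM treated wells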)
# Conditions: HEK293 GAL4-SRC1 luciferase reporter, at 3.6 µM, active compounds read high
# Nuclear receptor coactivator 1 (Homo sapiens), sequence (Q15788 whole entry, looked up): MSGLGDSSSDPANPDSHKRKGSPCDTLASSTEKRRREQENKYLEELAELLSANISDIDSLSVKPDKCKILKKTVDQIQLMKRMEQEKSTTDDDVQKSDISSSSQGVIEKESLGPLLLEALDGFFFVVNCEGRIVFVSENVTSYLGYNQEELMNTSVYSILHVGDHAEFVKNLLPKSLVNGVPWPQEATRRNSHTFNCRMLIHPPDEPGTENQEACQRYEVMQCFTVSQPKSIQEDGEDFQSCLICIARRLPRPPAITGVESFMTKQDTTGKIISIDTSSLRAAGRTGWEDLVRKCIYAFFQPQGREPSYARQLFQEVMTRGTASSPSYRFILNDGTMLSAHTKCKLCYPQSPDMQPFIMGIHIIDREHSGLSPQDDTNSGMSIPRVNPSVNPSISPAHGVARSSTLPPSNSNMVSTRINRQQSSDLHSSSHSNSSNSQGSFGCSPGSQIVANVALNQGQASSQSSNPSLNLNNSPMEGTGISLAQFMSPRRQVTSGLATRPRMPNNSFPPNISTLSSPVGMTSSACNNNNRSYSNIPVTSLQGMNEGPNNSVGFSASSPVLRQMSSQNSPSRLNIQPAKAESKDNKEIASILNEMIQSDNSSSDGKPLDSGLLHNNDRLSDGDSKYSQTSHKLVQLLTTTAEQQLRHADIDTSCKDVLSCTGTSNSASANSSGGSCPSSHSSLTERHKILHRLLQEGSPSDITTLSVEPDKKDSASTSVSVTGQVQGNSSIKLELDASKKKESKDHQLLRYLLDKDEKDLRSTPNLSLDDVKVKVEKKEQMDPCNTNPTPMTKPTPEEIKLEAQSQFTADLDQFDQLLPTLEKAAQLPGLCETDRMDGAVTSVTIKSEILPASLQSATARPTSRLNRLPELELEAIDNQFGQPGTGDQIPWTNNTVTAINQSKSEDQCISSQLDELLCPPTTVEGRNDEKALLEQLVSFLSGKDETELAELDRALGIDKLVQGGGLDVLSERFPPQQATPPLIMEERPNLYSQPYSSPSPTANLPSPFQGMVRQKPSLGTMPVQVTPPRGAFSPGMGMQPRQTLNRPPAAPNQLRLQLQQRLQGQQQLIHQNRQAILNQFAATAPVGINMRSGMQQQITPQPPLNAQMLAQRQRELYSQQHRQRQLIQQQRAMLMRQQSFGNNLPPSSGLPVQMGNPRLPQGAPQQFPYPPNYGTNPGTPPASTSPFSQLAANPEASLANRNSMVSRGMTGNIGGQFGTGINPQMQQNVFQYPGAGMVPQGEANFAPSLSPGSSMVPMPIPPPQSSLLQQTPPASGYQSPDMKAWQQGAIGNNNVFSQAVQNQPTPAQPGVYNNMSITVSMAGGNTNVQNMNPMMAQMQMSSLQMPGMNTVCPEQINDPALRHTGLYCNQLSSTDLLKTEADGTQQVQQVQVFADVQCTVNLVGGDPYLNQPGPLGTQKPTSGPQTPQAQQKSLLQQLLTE
row,Compound,inhibition
1,CC(C)Cn1c(N)c(C(=O)CSc2ccc3c(c2)OCCO3)c(=O)n(C)c1=O,46%
2,Cc1sc2ncnc(N3CCC(C(=O)Nc4ccccc4C(C)(C)C)CC3)c2c1C,41.9%
3,COc1cc(C(=O)OCC(=O)Nc2sccc2C(N)=O)cc(OC)c1OC,-42.7%
4,CCCCCCCCCCCCCCCCCCNc1ccn(C2OC(COP(=O)(O)OCC3OC(n4cc(F)c(=O)[nH]c4=O)CC3O)C(O)C2O)c(=O)n1 (stereo not given),51% (active)
5,C=CCOc1ccccc1CNc1ccc2c(c1)OCCO2,-17.1%
6,O=C(N/N=C(\c1ccccc1)c1ccccn1)c1ccccc1Cl,25.9%
7,O=C(Nc1nc(-c2ccccc2)cs1)C1CCCN(S(=O)(=O)c2ccccc2)C1 (stereo not given),-23.1%
8,CN=C1S/C(=C\c2cc(C)n(-c3ccccc3F)c2C)C(=O)N1C,-105%
9,CC(=O)NC(c1cc(Cl)c2cccnc2c1O)C(C)C (stereo not given),38.5%
10,CN(C)/C=C/C(=O)c1ccc2noc(-c3ccccc3)c2c1,41.3%
11,COc1ccc(-c2coc3c(C(=O)Nc4cc(OC)c(OC)c(OC)c4)cccc23)c(C)c1,0.16%
12,Nc1nc(/C=C/c2cccnc2)nc(-c2ccccc2O)n1,-16.8%
13,COc1cccc(/C=N/NC(=O)c2cc3c(OC)cccc3[nH]2)c1O,37.1%
14,CCCc1c(C)nc2ccccc2c1SCCC#N,39.6%
15,CCN(CC)c1ccc2cc(NC(=O)CCC(=O)O)c(=O)oc2c1,44.2%
16,COc1cc(Cl)cc(/C=N\NC(=O)c2ccc3c(c2)OCO3)c1O,30.5%
17,O=[N+]([O-])c1ccc(O)c(/C=N/Nc2ccc(Cl)nn2)c1,73.1% (active)
18,CN(C)CCCN1C(=O)c2cccc3c([N+](=O)[O-])ccc(c23)C1=O,-9.62%
19,CC(=O)NC(c1ccccc1)c1cc(Cl)c2cccnc2c1O (stereo not given),36%
20,COc1ccc(NS(=O)(=O)c2ccc(NC(=O)c3ccc(N(C)S(C)(=O)=O)cc3)cc2)c(OC)c1,-6.59%

row,Compound,inhibition
1,CN1CC(=O)N2C(c3ccc(Cl)cc3)c3[nH]c4ccccc4c3C[C@H]2C1=O (stereo not given in full),25%
2,c1ccc(-c2noc(-c3ccc4c(c3)OCO4)n2)nc1,8.09%
3,O=C(N/N=C/c1cc([N+](=O)[O-])ccc1O)c1cccc(N2CCCC2=O)c1,34.5%
4,CC(C)(C)S(=O)N1Cc2cc(C(=O)NCC(F)(F)F)nc(-c3cccc(-c4cccc(F)c4)c3)c2[C@@H]1CCO (stereo not given in full),-14.2%
5,COc1ccc(CN(C)C(=O)c2ccc(OCC(=O)Nc3cccc(C(F)(F)F)c3)c(OC)c2)cc1,2.4%
6,O=S(=O)(/C(=C\c1ccc(C(F)(F)F)cc1)c1nc2ccccc2[nH]1)c1ccccc1,-29.1%
7,CC(=O)N1CCN(c2ncnc3ccccc23)CC1,45.1%
8,CCN1/C(=C/c2ccc3cc(C)cc(C)c3[n+]2CC)Sc2cc(C)ccc21,0.74%
9,OCCNc1ncnc2ccc(Br)cc12,29.2%
10,CCCCN(CCCC)c1ncnc2nc[nH]c12,36.2%
11,Oc1ccc(Nc2nc(N3CCCC3)c3ccccc3n2)cc1,34%
12,Cn1c(/C(C#N)=C/c2ccc(-c3ccc(S(N)(=O)=O)cc3)o2)nc2ccccc21,-4.53%
13,Cc1cc(CNC(=O)c2cccc([N+](=O)[O-])c2C)c2ccccc2n1,16%
14,CC(C)(C)OC(=O)NCCCC[C@H](NC(=O)c1nc[nH]c1C(=O)N[C@@H](CCCCNC(=O)OC(C)(C)C)C(=O)OC(C)(C)C)C(=O)OC(C)(C)C,-34.5%
15,Cc1nnsc1C(=O)N/N=C/c1ccc2ccccc2c1O,75% (active)
16,CCN(CC)c1ccc(/C=N/NC(=O)CCC(=O)NCc2ccccc2)c(O)c1,12.5%
17,Cc1[nH]ccc2cc3nc4ccccc4c3cc12,31.7%
18,CCOC(=O)c1ccccc1OC(=O)NNc1ccccc1,11.2%
19,Oc1ccc(-c2n[nH]c(=S)n2-c2ccc3c(c2)OCCO3)c(O)c1,20.9%
20,Cn1nnnc1N=N/C(=N/Nc1ccccc1)c1ccccc1,55.5% (active)
